Here are results for 48 compounds from the supplement of paper PMC11537057.

Counter-ions that a name gives are not always drawn. The campaign covered roughly 1,700 compounds. About 15 (0.9%) showed activity.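 Rule for the calls: active = infection cut by 80% or more with cell growth above 90% in both runs; inactive = the rest.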 Many of the other results were omitted from the sample, so actives are more common in it than they were.

The subject of the assay is HSV-1 strain 17 YFP-ICP4 in A549. Kind of assay: HSV-1 infection relative to DMSO (ICP4-YFP per H2B-RFP signal); higher = more viral infection (less antiviral activity), active = hit call of the paper. As to conditions: 10 µM; 48 h; MOI: 0.1. How it is done:
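Selleck FDA-approved library (L1300) screened in duplicate at 10 µM on A549 H2B-mRuby cells in 384-well plates, infected with HSV-1 strain 17 YFP-ICP4 at MOI 0.1 one hour before drug addition. Imaged after 2 days at 37°C. Cell growth (H2B-RFP) and infection (ICP4-YFP) are expressed as % of DMSO-treated wells. Hits: growth >90% and infection <20% of DMSO.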
Consider `CO/N=C(\C(=O)N[C@@H]1C(=O)N2C(C(=O)[O-])=C(C[N+]3(C)CCCC3)CS[C@H]12)c1csc(N)n1` [Cefepime Dihydrochloride Monohydrate], for which the HSV-1 infection was 98% (inactive). Next, `CCCc1nc(C(C)(C)O)c(C(=O)O)n1Cc1ccc(-c2ccccc2-c2nnn[nH]2)cc1` [Olmesartan]: 114% (inactive); `C[C@H](Nc1ncnc2nc[nH]c12)c1cc2cccc(Cl)c2c(=O)n1-c1ccccc1` [Duvelisib (IPI-145, INK1197)]: 69.2% (inactive); `CSCC[C@H](NC(=O)[C@H](CC(C)C)NC(=O)[C@H](Cc1c[nH]c2ccccc12)NC(=O)[C@H](CCC(N)=O)NC(=O)[C@@H](NC(=O)[C@H](Cc1ccccc1)NC(=O)[C@H](CC(=O)O)NC(=O)[C@H](CCC(N)=O)NC(=O)[C@H](C)NC(=O)[C@H](CCCNC(=N)N)NC(=O)[C@H](CCCNC(=N)N)NC(=O)[C@H](CO)NC(=O)[C@H](CC(=O)O)NC(=O)[C@H](CC(C)C)NC(=O)[C@H](Cc1ccc(O)cc1)NC(=O)[C@H](CCCCN)NC(=O)[C@H](CO)NC(=O)[C@H](Cc1ccc(O)cc1)NC(=O)[C@H](CC(=O)O)NC(=O)[C@H](CO)NC(=O)[C@@H](NC(=O)[C@H](Cc1ccccc1)NC(=O)[C@@H](NC(=O)CNC(=O)[C@H](CCC(N)=O)NC(=O)[C@H](CO)NC(=O)[C@@H](N)Cc1cnc[nH]1)[C@@H](C)O)[C@@H](C)O)C(C)C)C(=O)N[C@@H](CC(N)=O)C(=O)N[C@H](C(=O)O)[C@@H](C)O` [Glucagon HCl]: 99.3% (inactive). Turning to `COc1cc(CNC(=O)CCCCC=CC(C)C)ccc1O` [Capsaicin(Vanilloid)], the HSV-1 infection is 86.2% (inactive). The value for `CC1(C)CCC(CN2CCN(c3ccc(C(=O)NS(=O)(=O)c4ccc(NCC5CCOCC5)c([N+](=O)[O-])c4)c(Oc4cnc5[nH]ccc5c4)c3)CC2)=C(c2ccc(Cl)cc2)C1` [Venetoclax (ABT-199, GDC-0199)] was 96% (inactive); that for `CC(O)c1ccc(S(=O)(=O)NC(=O)NC2CCCCC2)cc1` (stereo not drawn) [Hydroxyhexamide] was 94.9% (inactive). The value for `COc1ccc2c(O[C@@H]3C[C@H]4C(=O)N[C@]5(C(=O)NS(=O)(=O)C6CC6)C[C@H]5/C=C\CCCCN(C)C(=O)[C@@H]4C3)cc(-c3nc(C(C)C)cs3)nc2c1C` [Simeprevir] was 84.7% (inactive); that for `COc1cc(C(=O)O)ccc1NC(=O)[C@@H]1N[C@@H](CC(C)(C)C)[C@](C#N)(c2ccc(Cl)cc2F)[C@H]1c1cccc(Cl)c1F` [Idasanutlin (RG-7388)] was 101% (inactive); that for `O=c1[nH]c2ccccc2n1CCN1CCN(c2cccc(C(F)(F)F)c2)CC1` [Flibanserin] was 89.9% (inactive). For the compound `CC(C)(Oc1ccc(Cl)cc1)C(=O)OCCOC(=O)c1cccnc1` [Etofibrate], the HSV-1 infection is 109% (inactive).

In the case of `NCCCC[C@H](NC(=O)[C@@H]1CCCN1C(=O)[C@@H]1CSSC[C@H](NC(=O)CNC(=O)CNC(=O)CN)C(=O)N[C@@H](Cc2ccc(O)cc2)C(=O)N[C@@H](Cc2ccccc2)C(=O)N[C@@H](CCC(N)=O)C(=O)N[C@@H](CC(N)=O)C(=O)N1)C(=O)NCC(N)=O` [Terlipressin Acetate], the HSV-1 infection is 110% (inactive). The value for `CCOc1ccc(Cc2cc([C@@H]3O[C@H](SC)[C@@H](O)[C@H](O)[C@H]3O)ccc2Cl)cc1` [Sotagliflozin (LX4211)] was 111% (inactive); that for `CCCCCCCCCC(=O)N[C@H]1[C@H](Oc2c3cc4cc2Oc2ccc(cc2Cl)[C@@H](O[C@@H]2O[C@H](CO)[C@@H](O)[C@H](O)[C@H]2NC(C)=O)[C@@H]2NC(=O)[C@H](NC(=O)[C@@H]4NC(=O)[C@H]4NC(=O)[C@@H](Cc5ccc(c(Cl)c5)O3)NC(=O)[C@H](N)c3ccc(O)c(c3)Oc3cc(O)cc4c3)c3ccc(O)c(c3)-c3c(OC4O[C@H](CO)[C@@H](O)[C@H](O)[C@@H]4O)cc(O)cc3[C@@H](C(=O)O)NC2=O)O[C@H](CO)[C@@H](O)[C@@H]1O` (stereo partly drawn) [Teicoplanin] was 89% (inactive); that for `CN(C)Cc1ccc(S(=O)(=O)n2ccc(/C=C/C(=O)NO)c2)cc1` [Resminostat] was 64.2% (inactive).

As to `C1=N/C2=N/c3ccc(OCCN4CCCC4)c(c3)COC/C=C/COCc3cccc(c3)C(=C1)N2` [Pacritinib (SB1518)], the HSV-1 infection was 22.2% (inactive). The value for `COc1ccc(CN(C(=O)[C@@H](N)Cc2c(C)cc(C(N)=O)cc2C)[C@@H](C)c2ncc(-c3ccccc3)[nH]2)cc1C(=O)O` [Eluxadoline] was 97.4% (inactive); that for `O=C(NC[C@H]1CN(c2ccc(N3CCOCC3=O)cc2)C(=O)O1)c1ccc(Cl)s1` [Rivaroxaban] was 110% (inactive). As to `N.N.O=C([O-])C[O-].[Pt+2]` [Nedaplatin], the HSV-1 infection was 87% (inactive). Regarding `N#C[C@@H]1CCCN1C(=O)CNC12CC3CC(CC(O)(C3)C1)C2` [Vildagliptin (LAF-237)], the HSV-1 infection is 103% (inactive). Consider `O[C@@H](COc1cccc2ncccc12)CN1CCN(C2c3ccccc3[C@@H]3[C@H](c4ccccc42)C3(F)F)CC1` (stereo partly drawn), for which the HSV-1 infection is 75.2% (inactive). Next, `CC[C@@H]1C(=O)N(C)c2cnc(Nc3ccc(C(=O)N[C@H]4CC[C@H](N5CCN(CC6CC6)CC5)CC4)cc3OC)nc2N1C(C)C` [Volasertib (BI 6727)]: 29.3% (inactive); `CO[C@@]1(NC(=O)CSC[C@@H](N)C(=O)O)C(=O)N2C(C(=O)O)=C(CSc3nnnn3C)CS[C@@H]21` [Cefminox Sodium]: 110% (inactive). For the compound `Cc1cc(C)c2c(c1)[C@@H](N(Cc1cc(C(F)(F)F)cc(C(F)(F)F)c1)c1nnn(C)n1)CCCN2C[C@H]1CC[C@H](C(=O)O)CC1`, the HSV-1 infection is 88.1% (inactive). The value for `C#CCN[C@@H]1CCc2ccccc21` [Rasagiline Mesylate] was 98.1% (inactive); that for `C[C@H]1CN(C[C@H](Cc2ccccc2)C(=O)NCC(=O)O)CC[C@@]1(C)c1cccc(O)c1` [Alvimopan dihydrate] was 104% (inactive); that for `CN1CCN(CCOc2cc(OC3CCOCC3)c3c(Nc4c(Cl)ccc5c4OCO5)ncnc3c2)CC1` [Saracatinib (AZD0530)] was 38.7% (inactive).

For the compound `COc1nc2ccc(Br)cc2cc1[C@@H](c1ccccc1)[C@@](O)(CCN(C)C)c1cccc2ccccc12` [Bedaquiline], the HSV-1 infection is 114% (inactive). Take `COc1nc2ccc(Br)cc2cc1[C@@H](c1ccccc1)[C@@](O)(CCN(C)C)c1cccc2ccccc12` [Bedaquiline fumarate]: the HSV-1 infection was 111% (inactive). Turning to `Cc1cn(-c2cc(NC(=O)c3ccc(C)c(Nc4nccc(-c5cnccn5)n4)c3)cc(C(F)(F)F)c2)cn1` [Radotinib], the HSV-1 infection is 34.8% (inactive). Next, `C[N+](C)(C)CCO.O=C([O-])C(O)C(O)C(=O)O` (stereo not drawn) [Choline bitartrate]: 97.1% (inactive). The value for `C[C@H](NC(=O)[C@@H](Cc1ccc2ccccc2c1)NC(=O)[C@@H](C)N)C(=O)N[C@@H](Cc1c[nH]c2ccccc12)C(=O)N[C@H](Cc1ccccc1)C(=O)N[C@@H](CCCCN)C(N)=O` was 97.6% (inactive); that for `Cn1ncc(Cl)c1-c1cc(C(=O)N[C@H](CN)Cc2cccc(F)c2)sc1Cl` was 52.8% (inactive); that for `CN(C)N(C)C(=O)[C@@]1(Cc2ccccc2)CCCN(C(=O)[C@@H](Cc2c[nH]c3ccccc23)NC(=O)C(C)(C)N)C1` [Anamorelin] was 97% (inactive).

Turning to `CN1CCc2nc(C(=O)N[C@@H]3C[C@@H](C(=O)N(C)C)CC[C@@H]3NC(=O)C(=O)Nc3ccc(Cl)cn3)sc2C1` [Edoxaban tosylate Monohydrate], the HSV-1 infection is 124% (inactive). For the compound `CN1CCc2nc(C(=O)N[C@@H]3C[C@@H](C(=O)N(C)C)CC[C@@H]3NC(=O)C(=O)Nc3ccc(Cl)cn3)sc2C1` [Edoxaban], the HSV-1 infection is 115% (inactive). Next, `Cc1ccccc1-c1cc(N2CCN(C)CC2)ncc1N(C)C(=O)C(C)(C)c1cc(C(F)(F)F)cc(C(F)(F)F)c1` [Netupitant]: 114% (inactive); `CC(=O)Oc1c(C)c(C)c2c(c1C)CCC(C)(CCC[C@H](C)CCC[C@H](C)CCCC(C)C)O2` (stereo partly drawn) [Vitamin E Acetate]: 116% (inactive); `CC(=O)Oc1ccccc1C(=O)O.CC(=O)Oc1ccccc1C(=O)O.NC(N)=O` [Carbasalate Calcium]: 90.3% (inactive).

Regarding `CNS(=O)(=O)C[C@H]1CC[C@H](N(C)c2[nH]cnc3nccc2-3)CC1`, the HSV-1 infection was 102% (inactive).

Turning to `Cc1cc(S(=O)(=O)O)c2c(C)ccc(C(C)C)cc1-2` [Sodium gualenate], the HSV-1 infection was 93% (inactive).

As to `COc1ccc(C[C@@H]2c3cc(OC)c(OC)cc3CC[N@+]2(C)CCC(=O)OCCCCCOC(=O)CC[N@@+]2(C)CCc3cc(OC)c(OC)cc3[C@H]2Cc2ccc(OC)c(OC)c2)cc1OC` [Cisatracurium Besylate], the HSV-1 infection was 90.4% (inactive). For `NC(=O)[C@@H]1CC[C@@H]2CN1C(=O)N2OS(=O)(=O)O` [Avibactam sodium], the HSV-1 infection was 116% (inactive). The value for `CN(C)c1ccc2nc3ccc(=[N+](C)C)cc-3sc2c1` [Methylene Blue] was 3.01% (active); that for `COc1cc(S(=O)(=O)O)ccc1O` [Sulfogaiacol] was 93.8% (inactive). The value for `N#CC1(c2ccc(NC(=O)c3cccnc3NCc3ccncc3)cc2)CCCC1` was 91.6% (inactive).

As to `CCCCc1nc2cc(/C=C/C(=O)NO)ccc2n1CCN(CC)CC` [Pracinostat (SB939)], the HSV-1 infection is 44.1% (inactive). The value for `C[C@@H](O)[C@@H]1NC(=O)[C@H](CCCCN)NC(=O)[C@@H](Cc2c[nH]c3ccccc23)NC(=O)[C@H](Cc2ccccc2)NC(=O)[C@@H](NC(=O)[C@H](N)Cc2ccccc2)CSSC[C@@H](C(=O)N[C@H](CO)[C@@H](C)O)NC1=O` [Octreotide Acetate] was 93.8% (inactive).
